Compounds without any hit were thinned out: in the full panel of roughly 83,000, 20% have a hit.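 Method: cells in 96-well plates; compound added at one concentration; 48 h incubation; percent growth measured; values under 10 scored active.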 Unmarked numbers belong to inactive results. The source made the active and inactive calls.

Assay in all cases: NCI-60 one-dose screen, 48 h (100 = growth as untreated, 0 = no growth, -100 = all killed)
Holding throughout (conditions): 10 µM unless noted

Test [1] has as its system T-47D breast.
For test [2], the system named is BT-549 breast.
The test system of test [3] is MDA-MB-435 melanoma.
The test system of test [4] is SW-620 colon.
Test [5] has as its system MCF7 breast.
The test system of test [6] is HCT-116 colon.
Test [7] deals with HCC-2998 colon.
In test [8] the test system is KM12 colon.

On to `CCOC(=O)c1cnn2c3ccccc3n(S(=O)(=O)c3ccc(OC)cc3)c12`, for which the growth was 71.8% in test [1]; 17.5% in test [2]; 2.91% (active) in test [3]; 25.9% in test [4]; 18.5% in test [5]; 14.4% in test [6]. In addition, the growth in test [7] was 16.9%; in test [8], 25.9%.

With `Cc1ccc(C(=O)NN2C(=O)CSC2c2cccc([N+](=O)[O-])c2)cn1` (stereo not given), the growth is 96.1% in test [1]; 104% in test [2]; 97% in test [3]; 98.3% in test [4]; 112% in test [5]; 99.6% in test [6]. Further, the growth was 84% in test [7] and 106% in test [8].

With `CCN1C(=O)N(CC)C2Nn3c(s/c(=C4\C(=O)N(CCC(C)C)c5ccccc54)c3=O)=NC21` (stereo not given), the growth in test [1] is 36.3%; in test [2], 99.6%; in test [3] it was 12.5%; in test [4] it was 61.1%; in test [5], 15.1%; in test [6] it was 12.6%. Moreover, the values for the growth in test [7] and in test [8] were 99.8% and 67.9%, respectively.

In the case of `O=C(Nc1ccc(Cl)cc1F)c1ccccc1O`, the growth in test [1] is 29.9%; in test [2], 24.9%; in test [3], 41.3%; in test [4], 60.4%; in test [5], 47.6%; in test [6] it was 34.6%. For the same compound, the growth was 77.1% in test [7] and 54.4% in test [8].

Turning to `Nc1nc(-c2cccc3ccccc23)cc2ccccc12`, the growth in test [1] is 43.7%; in test [2], 39.2%; in test [3], -64.8% (active); in test [4], 19.4%; in test [5], 7.69% (active); in test [6], 10.8%. For the same compound, the growth is -5.78% (active) in test [7] and 5.93% (active) in test [8].

In the case of `O=C(N/N=C/[C@H](O)[C@@H](O)[C@@H](O)[C@H](O)CO)c1ccc(NC(=O)c2cccnc2)cc1`, the growth in test [1] was 100%; in test [2] it was 106%; in test [3], 106%; in test [4] it was 108%; in test [5] it was 94.8%; in test [6], 108%. Further, the growth in test [7] is 117%; in test [8], 106%.

With `COc1ccc(OC)c(/C=C2\Oc3cc(OCCN4CCC(Cc5ccccc5)CC4)ccc3C2=O)c1`, the growth in test [1] was 63.1%; in test [2], 89.8%; in test [3], 87.3%; in test [4], 74.5%; in test [5], 77.3%; in test [6], 73%. The growth is 19.7% in test [7] and 92.9% in test [8].

On to `CCCCCCNC(=O)Oc1ccc(/C(=C(\C)c2ccc(Cl)cc2)c2ccc(OCCCN(C)C)cc2)cc1`, for which the growth in test [1] was 61.1%; in test [2], 90.6%; in test [3], 72.4%; in test [4], 87.9%; in test [5] it was 25.2%; in test [6], 36.9%. For the same compound, the figures for the growth in test [7] and in test [8] were 82.3% and 59.6%, respectively.

As to `COc1ccc2cc(C(C)C(=O)Nc3ccc(-c4n[nH]c(=S)n4C4CCCCC4)cc3)ccc2c1` (stereo not given), the growth in test [1] was 69.7%; in test [2], 90.9%; in test [3], 62.4%; in test [4], 92.2%; in test [5] it was 48.3%; in test [6], 48.6%. Besides, the growth in test [7] is 70.5%; in test [8], 55.9%.

`C=C1C(=O)O[C@H]2[C@H]1CC/C(COC(=O)CCSSCCC(=O)OC/C1=C/CC[C@@]3(C)O[C@H]3[C@H]3OC(=O)C(=C)[C@@H]3CC1)=C\CC[C@@]1(C)O[C@@H]21`: the growth in test [1] is -8.54% (active); in test [2], -78.5% (active); in test [3], 10.8%; in test [4], -77.7% (active); in test [5], -49.4% (active); in test [6], -90.2% (active). Also, the growth in test [7] was 67%; in test [8] it was 51.6%.

In the case of `O=C(Oc1cccc2ccccc12)Oc1cccc2ccccc12`, the growth is 95.1% in test [1]; 98.9% in test [2]; 115% in test [3]; 110% in test [4]; 107% in test [5]; 107% in test [6]. Further, the growth was 105% in test [7] and 97.3% in test [8].

On to `Cc1ccc(-c2nc(N3CCN(CC(=O)Nc4ccc(Cl)c(C(F)(F)F)c4)CC3)c3ccccc3n2)cc1`, for which the growth was 74.7% in test [1]; 94.2% in test [2]; 94.6% in test [3]; 91.7% in test [4]; 74.7% in test [5]; 79.2% in test [6]. Further, the growth in test [7] was 112%; in test [8], 94.2%.

On to `NC(=O)Nc1ccc2ncnc(Nc3ccc(Cl)cc3)c2c1`, for which the growth in test [1] is 61.6%; in test [2], 92.4%; in test [3], 97.8%; in test [4], 99.1%; in test [5], 86.5%; in test [6], 96.4%. In addition, the results for the growth in test [7] and in test [8] were 97.9% and 98.5%, respectively.

In the case of `CC1=C([Se]CC(OC(=O)[C@@H](CSSC(C)(C)C)NC(=O)OC(C)(C)C)C(=O)NC(C)(C)C)C(=O)c2ccccc2C1=O` (stereo not given in full), the growth in test [1] is -50.3% (active); in test [2], -97.8% (active); in test [3], -91.2% (active); in test [4] it was -83.3% (active); in test [5], -25.9% (active); in test [6], -73.8% (active). Also, the growth in test [7] was -93.5% (active); in test [8], -97.7% (active).

Consider `NC[C@@H]1O[C@H](O[C@@H]2[C@@H](CO)OC(O[C@@H]3[C@@H](O)[C@H](N)C[C@H](N)[C@H]3OC3O[C@H](CN)[C@@H](O)[C@H](O)[C@H]3N)[C@@H]2O)[C@H](N)[C@@H](O)[C@@H]1O` (stereo not given in full), for which the growth was 115% in test [1]; 109% in test [2]; 102% in test [3]; 109% in test [4]; 103% in test [5]; 102% in test [6]. In addition, the results for the growth in test [7] and in test [8] were 108% and 110%, respectively.
